Measurements published in PMC5540273 (PLoS ONE, 2017).

Key:
Conditions in all cases: concentration: 1 μM, replicates: in singlicate; n = 1
[1] = system: ALK
[2] = system: T1, AMPK-alpha1
T1 construct: gene PRKAA1

[3] = system: T2, AMPK-alpha2
T2 construct: gene PRKAA2

[4] = system: ANKK1
[5] = system: T3, ARK5
T3 construct: gene NUAK1

[6] = system: T4, ASK1
T4 construct: gene MAP3K5

[7] = system: T5, ASK2
T5 construct: gene MAP3K6

[8] = system: AURKA
[9] = system: AURKB
[10] = system: AURKC
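Also: KINOMEscan kinase panel screen.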

Structure (SMILES) | %Inh [1] | %Inh [2] | %Inh [3] | %Inh [4] | %Inh [5] | %Inh [6] | %Inh [7] | %Inh [8] | %Inh [9] | %Inh [10]
CN1C(=O)C(Nc2cc(Cl)c(O)c(Cl)c2)=C(c2ccc(Cl)cc2)C1=O [SB-404321] | 48% | 0% | 0% | 0% | 0% | 0% | 0% | 0% | 14% | 0%
CCc1nc(-c2cccc(C)c2)c(-c2ccncc2)s1 | 0% | 0% | 0% | 0% | 17% | 0% | 0% | 0% | 13% | 0%
CCC(=O)c1c(-c2ccccc2)c2cc(Cl)ccc2c(=O)n1Cc1cc(C(=O)NC2CC2)n(C)n1 | 32% | 22% | 5% | 0% | 0% | 0% | 0% | 22% | 26% | 0%
COc1cc2ncn(-c3cc(OCc4ccc(S(C)(=O)=O)cc4)c(C(N)=O)s3)c2cc1OC [GW869979] | 26% | 0% | 0% | 20% | 0% | 18% | 37% | 0% | 0% | 0%
COc1ccc(-n2cnc3c(N)ncnc32)cc1 [SKF-97236] | 0% | 16% | 20% | 17% | 0% | 0% | 0% | 0% | 16% | 63%
Nc1ncnc2c1ncn2-c1cccc2ccccc12 [SKF-97184] | 0% | 0% | 21% | 0% | 0% | 0% | 0% | 0% | 28% | 0%
COc1ccc(CNC(=O)NC2CCN(c3ccnc(Nc4ccc(F)cc4)n3)C2)cc1 (centres unmarked) [GSK1379706] | 0% | 0% | 0% | 8% | 16% | 11% | 0% | 35% | 20% | 19%
COc1cc2ncn(-c3cc(OCCCc4ccccc4)c(C(N)=O)s3)c2cc1OC [GSK205189] | 0% | 28% | 0% | 0% | 0% | 0% | 0% | 0% | 18% | 45%
OCCCNc1nccc(-c2c(-c3cccc(C(F)(F)F)c3)nn3cc(C(F)(F)F)ccc23)n1 [GW630813] | 0% | 0% | 0% | 5% | 0% | 0% | 0% | 17% | 0% | 7%
COc1ccc(-c2cc3c(C)nc(N)nc3n([C@H]3CC[C@H](O)CC3)c2=O)cn1 | 0% | 0% | 0% | 0% | 4% | 6% | 0% | 0% | 0% | 0%
O=C(Nc1ccc2c(c1)OCO2)NC1CCN(c2ccnc(NCc3ccc(F)cc3)n2)CC1 [GSK1379859] | 9% | 0% | 0% | 0% | 6% | 0% | 0% | 11% | 0% | 24%
CC(C)(C)c1ccc(C(=O)Nc2cn3cc(-c4ccccc4)ccc3n2)cc1 | 0% | 0% | 0% | 0% | 13% | 40% | 0% | 48% | 51% | 0%
CCCC(=O)Nc1n[nH]c2ncc(-c3cccc4ccccc34)cc12 [SB-642057] | 29% | 37% | 19% | 7% | 6% | 9% | 9% | 6% | 24% | 16%
O=C1NC(=O)C(c2ccccc2)=C1Nc1cccc(O)c1 [SB-390534] | 0% | 0% | 0% | 0% | 0% | 0% | 4% | 12% | 35% | 0%
COc1cc(Nc2nccc(N3CCC(NC(=O)C4COc5ccccc5O4)C3)n2)cc(OC)c1OC (centres unmarked) [GSK1379761] | 18% | 11% | 0% | 24% | 2% | 0% | 5% | 51% | 72% | 75%
COc1ccc(-c2cc3c(C)nc(N)nc3n([C@H]3CC[C@H](OCCO)CC3)c2=O)cn1 | 0% | 5% | 2% | 0% | 0% | 11% | 0% | 0% | 0% | 7%
Cc1cc(Nc2nc(-c3cccc(C)n3)nc3ccccc23)ccn1 [GW872411] | 0% | 0% | 0% | 0% | 9% | 0% | 0% | 3% | 14% | 0%
